# Test results as given in PubChem BioAssay (NCATS).
# Values without a mark were called inactive. Records with an inconclusive call do not appear. A call without a number means that no potency is given here. Active and inactive are the calls of the source. Calls come from the whole dose curve; as a rule, active = well fitted curve in the direction sought with a large enough effect; inconclusive = small, poorly fitted or top-dose-only effect, or another doubt; inactive = no such curve, though single readings can be large; an effect the other way counts as inactive or inconclusive.
# Assays:
# [1] = biological target: Cytochrome P450 2C9 (Homo sapiens) (UniProt P11712); assay: qHTS Assay for Inhibitors and Substrates of Cytochrome P450 2C9 (AID 883); note: nearly all actives have a fitted effect of over 60% in size; note: potency is the fitted concentration of half-maximal effect
# Sequence of Cytochrome P450 2C9 (Homo sapiens) (P11712 whole entry, looked up): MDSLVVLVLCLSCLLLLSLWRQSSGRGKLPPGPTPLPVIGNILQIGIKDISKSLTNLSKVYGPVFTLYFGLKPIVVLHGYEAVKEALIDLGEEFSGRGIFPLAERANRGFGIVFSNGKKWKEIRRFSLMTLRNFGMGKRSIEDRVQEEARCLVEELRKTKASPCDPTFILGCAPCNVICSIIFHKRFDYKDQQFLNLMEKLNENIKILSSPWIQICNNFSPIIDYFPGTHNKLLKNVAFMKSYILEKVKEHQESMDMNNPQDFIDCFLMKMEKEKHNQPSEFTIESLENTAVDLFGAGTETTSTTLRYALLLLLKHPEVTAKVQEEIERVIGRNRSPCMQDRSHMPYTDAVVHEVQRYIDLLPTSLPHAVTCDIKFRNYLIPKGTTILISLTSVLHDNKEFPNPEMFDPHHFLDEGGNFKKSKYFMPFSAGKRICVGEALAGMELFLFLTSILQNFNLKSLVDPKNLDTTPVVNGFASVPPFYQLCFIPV
# In short: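 Turnover of Luciferin-H (100uM, KM) by 10nM human CYP2C9 was measured over 60 min at 37C with NADPH regeneration; inhibitors and some substrates reduce luminescence. Data normalized to sulphaphenazole 57uM.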
# [2] = biological target: Cytochrome P450 3A4 (Homo sapiens) (UniProt P08684); assay: qHTS Assay for Activators of Cytochrome P450 3A4 (AID 885); note: nearly all actives have a fitted effect of over 65% in size
# Sequence of Cytochrome P450 3A4 (Homo sapiens) (P08684 whole entry, looked up): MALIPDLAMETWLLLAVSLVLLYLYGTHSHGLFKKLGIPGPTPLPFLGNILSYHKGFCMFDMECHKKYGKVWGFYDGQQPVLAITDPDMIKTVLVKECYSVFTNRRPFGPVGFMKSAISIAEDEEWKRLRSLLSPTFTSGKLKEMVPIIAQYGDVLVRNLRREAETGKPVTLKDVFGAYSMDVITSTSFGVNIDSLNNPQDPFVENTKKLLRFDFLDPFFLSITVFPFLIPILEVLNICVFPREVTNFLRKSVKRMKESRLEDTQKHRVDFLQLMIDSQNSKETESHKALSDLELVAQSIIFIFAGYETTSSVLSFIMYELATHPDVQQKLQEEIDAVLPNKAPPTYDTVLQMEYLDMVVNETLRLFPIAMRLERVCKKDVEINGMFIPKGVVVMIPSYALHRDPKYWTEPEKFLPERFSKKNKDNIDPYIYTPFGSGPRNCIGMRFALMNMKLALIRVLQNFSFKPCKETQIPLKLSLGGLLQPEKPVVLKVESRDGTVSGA
# In short: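 Signal was normalized against complete inhibition by 57 uM ketoconazole. The reaction used 20nM CYP3A4 with 25uM Luciferin-PPXE, 10-min compound preincubation and a 60-min NADPH-supported step at RT.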
# [3] = biological target: Cytochrome P450 2C19 (Homo sapiens) (UniProt P33261); assay: qHTS Assay for Inhibitors and Substrates of Cytochrome P450 2C19 (AID 899); note: nearly all actives have a fitted effect of over 60% in size; note: potency is the fitted concentration of half-maximal effect
# Sequence of Cytochrome P450 2C19 (Homo sapiens) (P33261 whole entry, looked up): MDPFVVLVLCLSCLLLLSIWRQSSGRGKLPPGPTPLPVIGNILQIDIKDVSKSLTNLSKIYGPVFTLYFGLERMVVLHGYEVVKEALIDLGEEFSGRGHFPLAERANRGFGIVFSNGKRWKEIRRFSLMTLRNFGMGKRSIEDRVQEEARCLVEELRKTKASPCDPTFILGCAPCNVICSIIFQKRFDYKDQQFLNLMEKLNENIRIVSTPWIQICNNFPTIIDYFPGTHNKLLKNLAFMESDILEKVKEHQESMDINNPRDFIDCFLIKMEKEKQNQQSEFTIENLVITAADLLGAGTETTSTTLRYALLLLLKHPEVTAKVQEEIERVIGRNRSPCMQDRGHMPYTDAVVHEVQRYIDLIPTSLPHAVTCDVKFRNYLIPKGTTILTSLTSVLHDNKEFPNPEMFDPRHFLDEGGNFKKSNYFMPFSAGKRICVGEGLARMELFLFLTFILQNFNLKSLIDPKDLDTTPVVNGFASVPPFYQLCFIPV
# In short: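 Reactions contain 5nM enzyme, 10uM Luciferin-H EGE (KM) and 50mM KPO4; compound preincubates 10 min at 37C, NADPH regeneration starts turnover for 60 min. Luminescence after detection reagent gives activity.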
# [4] = biological target: Cytochrome P450 2D6 (Homo sapiens) (UniProt P10635); assay: qHTS Assay for Inhibitors and Substrates of Cytochrome P450 2D6 (AID 891);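 note: luciferin methyl ether substrate demethylated by CYP2D6 with NADPH regeneration; nearly all actives have a fitted effect of over 60% in size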
# Sequence of Cytochrome P450 2D6 (Homo sapiens) (P10635 whole entry, looked up): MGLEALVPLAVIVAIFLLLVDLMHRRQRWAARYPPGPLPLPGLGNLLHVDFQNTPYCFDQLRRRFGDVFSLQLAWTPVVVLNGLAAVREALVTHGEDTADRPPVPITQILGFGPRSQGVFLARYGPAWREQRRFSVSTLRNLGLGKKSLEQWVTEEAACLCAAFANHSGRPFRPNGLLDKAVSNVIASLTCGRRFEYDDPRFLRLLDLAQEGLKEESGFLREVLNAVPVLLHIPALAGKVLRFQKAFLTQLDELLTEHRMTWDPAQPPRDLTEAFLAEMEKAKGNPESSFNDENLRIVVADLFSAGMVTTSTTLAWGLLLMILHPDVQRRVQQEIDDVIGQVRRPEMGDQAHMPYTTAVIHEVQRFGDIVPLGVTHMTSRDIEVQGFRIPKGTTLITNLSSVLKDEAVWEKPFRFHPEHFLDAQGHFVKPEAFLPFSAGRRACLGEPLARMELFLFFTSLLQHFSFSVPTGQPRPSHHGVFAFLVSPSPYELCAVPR
# In short: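 Human CYP2D6 (5 nM) with 30 uM Luciferin-ME EGE (at Km) in 100 mM KPO4, compound preincubated 10 min, then NADPH regeneration system for 60 min at room temperature. Luciferin read by luminescence; normalized to 1.43 uM quinidine.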
Structure (SMILES),Potency [1],"activity change, positive = activation [2]",Potency [3],Potency [4]
CC12C=C(/C=C/c3ccccc3)C(C)(C1)C(c1ccccc1)CC2=O (configuration not stated),inactive,-52.8% [at 11.4 µM],794 nM (active),–
COc1ccc(O[C@H]2C=C[C@@H](c3ccccc3)O[C@H]2COC(=O)N2CCCCC2)cc1,2510 nM (active),–,501 nM (active),–
CC(=O)OCC1OC(C#Cc2ccc(Br)cc2)C=CC1OC(C)=O (configuration not stated),inactive,-46% [at 11.4 µM],inactive,inactive
CC(C)=CCC/C(C)=C/C=C/C1=CC2(C)CC1(C)C(/C=C(\C)CCC=C(C)C)CC2=O (configuration not stated),inactive,-35% [at 11.4 µM],inactive,inactive
CCC(=O)CC(NC(=O)OC)c1ccccc1 (configuration not stated),inactive,-34.8% [at 11.4 µM],inactive,inactive
CCOC(=O)[C@]1(C(NC(=O)OC)c2ccccc2)CCCC1=O (some centres not stated),inactive,-34% [at 11.4 µM],1260 nM (active),inactive
CCCCCCCC#Cc1ccccc1/C=N/S(=O)C(C)(C)C (configuration not stated),inactive,-47.5% [at 11.4 µM],inactive,inactive
C=CCOC(=O)C(C(=O)CC)C(NC(=O)OC)c1ccc(F)cc1 (configuration not stated),inactive,-52.3% [at 11.4 µM],inactive,inactive
C=C(C)C(O)/C=C/CCCCCCC (configuration not stated),inactive,-33.5% [at 11.4 µM],inactive,inactive
COC1(C#CC2C=CC(OC(C)=O)C(COC(C)=O)O2)CCCCC1 (configuration not stated),inactive,-43% [at 11.4 µM],inactive,inactive
